Out of some 16,000 compounds screened, about 2,600 (16%) were called active. Not shown: some 20% with an inconclusive outcome. The call rests on the fitted dose curve; in most records, active means well fitted curve in the direction sought with a large enough effect; inconclusive means small, poorly fitted or top-dose-only effect, or effect the other way; inactive means no such curve, though single readings can be large or run the other way. Only a sample is shown.
Each compound was assayed against Cytochrome P450 2D6 (Homo sapiens) (UniProt P10635) (assay: Cytochrome panel assay with activity outcomes). Details: recombinant CYP, pro-luciferin dealkylation, luminescence, p450-cyp2d6; series mostly up to 57.1 µM.
Sequence of Cytochrome P450 2D6 (Homo sapiens) (P10635 whole entry, looked up): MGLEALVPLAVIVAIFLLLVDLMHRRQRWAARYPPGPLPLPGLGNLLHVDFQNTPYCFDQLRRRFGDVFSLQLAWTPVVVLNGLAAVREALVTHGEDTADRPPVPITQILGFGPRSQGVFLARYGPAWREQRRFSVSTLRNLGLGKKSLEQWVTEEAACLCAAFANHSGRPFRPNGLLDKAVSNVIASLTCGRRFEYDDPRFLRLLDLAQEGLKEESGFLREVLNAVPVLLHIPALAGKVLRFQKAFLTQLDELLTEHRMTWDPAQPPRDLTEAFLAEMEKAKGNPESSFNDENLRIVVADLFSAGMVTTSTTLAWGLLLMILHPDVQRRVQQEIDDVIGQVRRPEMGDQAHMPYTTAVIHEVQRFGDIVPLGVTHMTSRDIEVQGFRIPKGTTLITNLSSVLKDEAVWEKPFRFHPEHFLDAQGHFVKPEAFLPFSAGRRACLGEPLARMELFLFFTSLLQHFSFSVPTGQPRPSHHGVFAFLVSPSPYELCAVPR
On the % scale 0 is the no-effect control and ±100 the full control effect.

AC50, active:
Cc1cccc(CNc2ccnc(-c3ccccc3CN(C)C)n2)c1 2.51 µM
COc1cccc(-c2cncnc2NCc2ccccc2OC)c1 7.94 µM
CN(C)c1ccc(-c2cncnc2N(C)Cc2ccco2)cc1 12.6 µM
CCOCCCN1CC(C(=O)NCCc2ccc(C)cc2)CC1=O (stereo not given) 3.55 µM
O=C(CNS(=O)(=O)c1ccc(Br)s1)N1CCC(N2CCCCC2)CC1 12.6 µM
CC1(C)N=C(N)N=C(N)N1c1cccc(OCc2cccc(N)c2)c1 2.51 µM
Cc1ccc2c(C)nc(Nc3nc(CSc4nc5ccccc5[nH]4)cc(=O)[nH]3)nc2c1 3.55 µM
Cn1cccc1C(=O)N1CCC2(CCCN(Cc3ccccc3)C2)CC1 10 µM
c1csc(CNc2ncncc2-c2ccoc2)c1 15.8 µM
COc1ccccc1-c1cncnc1N1CCN(C)CC1 25.1 µM
COc1cccc(Cn2nnc3c(=O)[nH]c(C4CCCN(C(=O)c5ccccc5Cl)C4)nc32)c1 (stereo not given) 15.8 µM
COCC(=O)N1CCC2(CC1)CCN(C(c1ccccc1)c1ccccc1)CC2 12.6 µM

AC50, inactive:
O=C(Cn1ccc2ccccc2c1=O)N1CCN(c2cccc(Cl)c2)CC1
O=c1[nH][nH]c(C(F)(F)F)c1C=Nc1cccc(Cl)c1
COC(=O)CCC(=O)NNC(=O)c1ccc(Br)cc1
CCOc1cc(/C=C2/NC(=O)N(CC(=O)Nc3cccc(C)c3)C2=O)ccc1OC
CCC(c1nnnn1CCOC)N1CCN(C(=O)c2ccco2)CC1 (stereo not given)
O=C(CNC(=O)c1ccco1)OCc1c(F)cccc1Cl
CC(=NCCN1CCN(C(=S)Nc2ccccc2)CC1)C1=C(O)CC(C)(C)CC1=O
CCCCn1nnnc1SCC(=O)N1CCCC1
COc1ccccc1CNC(=O)C1CCN(S(=O)(=O)N2CC(C)CC(C)C2)CC1 (stereo not given)
CSc1ccc(CNc2ccc(Cl)cc2)cc1
Cc1ccccc1C(=O)c1cccn1CC(=O)NCc1ccco1
CCc1cccc2c(C=C(C#N)C#N)cn(CC(=O)N3CCCCC3)c12
O=C(Nc1nnc(COc2ccc(Cl)cc2)s1)c1ccc([N+](=O)[O-])cc1
COC(=O)c1nc(NC(=O)c2ccccc2)n[nH]1
CS(=O)(=O)N1CCC2(CC1)CN(c1ccncc1)C2
COc1ccc(CC(NC(C)=O)C(=O)NC2CCN(C(=O)Nc3ccc(Cl)cc3)CC2)cc1OC (stereo not given)
CC(OC(=O)Cn1c(C(F)(F)F)nc2ccccc21)C(N)=O (stereo not given)
O=C(CSc1ccccc1)Nc1ccc(N2CCN(c3ccccc3)CC2)c(F)c1
O=C(NCCO[N+](=O)[O-])c1cccnc1
CC(C)NC(=O)N1CC[C@@]2(CCCN(C(=O)c3csnn3)C2)C1
CC(C)[C@H]1C(=O)C(C(N)=O)=C(O)[C@]2(O)C(=O)C3=C(O)c4c(O)ccc(N(C)C)c4C[C@H]3C[C@@H]12
Cc1cc(NC(=O)COC(=O)c2ccc(NS(=O)(=O)c3ccc(C)c(C)c3)cc2)no1
O=C(Nc1nnc(SCc2ccc(Cl)cc2)s1)c1ccco1
Cc1nc2cnc(Oc3cccc(Cl)c3)nc2n(CCc2ccccc2)c1=O
O=C(COc1cccc2ccccc12)N1c2ccccc2CCc2ccccc21
C[C@@]12C=CC(=O)C=C1CC[C@@H]1[C@@H]2[C@H](O)C[C@]2(C)[C@@H]1CC[C@]2(O)C(=O)CO
Cc1ccccc1C(=O)Oc1ccc(Br)cc1C(=S)N1CCCC1
Cc1cccc(NC(=O)C23CCC(C)(C2Br)C3(C)C)c1 (stereo not given)
Cc1ccccc1OCC(=O)OC1CCN(C)CC1
O=c1[nH]n(-c2cccc3cccnc23)c(=O)c2ccccc12
CCOc1cc(C)ccc1OCc1nnc(SCC(=O)c2cccc([N+](=O)[O-])c2)n1CC
CN1CCN(/C=N/C2=C(C#N)C(c3ccccc3)C3=C(CC(C)(C)CC3=O)O2)CC1 (stereo not given)
Cc1cc(C(F)(F)F)n2nc(-c3cnn(C)c3C(F)(F)F)cc2n1
N#C/C(=C\c1ccc(O)c(O)c1)C(=O)NCc1ccccc1
COCCn1c(=O)c(-c2cc(F)cc(F)c2)nc2cnc(Oc3ccccc3)nc21
C=CCN=C1CC(C)(C)CC(=O)/C1=C(/O)CCC(=O)OC
O=[N+]([O-])c1cc(C(F)(F)F)ccc1NCCCCNS(=O)(=O)c1ccc2ccccc2c1
CCCCNC(=O)NC1C(NC(=O)NCCCC)N(C)C(=O)N1C (stereo not given)
COC(=O)C(CCSC)NC(=O)c1cccc([N+](=O)[O-])c1 (stereo not given)
Cc1ccc(CNC(=O)C2(NC(=O)Nc3ccc(C)cc3)CCCCC2)cc1
CCOc1ccc(C(=O)Nc2cccc(-c3nc4cccnc4o3)c2)cc1Cl
CC[n+]1c(P(=O)([O-])c2ccccc2)[nH]c2ccccc21
Cc1ccc(C2C(=O)N(C3CCCC3)CC(=O)N2CC2COc3ccccc3O2)cc1 (stereo not given)
CCCCCCC1CC(C)(/C(C)=N/NC(N)=O)OC1=O (stereo not given)
COc1ccc(C(=O)N2CCC3(CCN(C)CC3)CC2)cc1
Cc1noc(C)c1-c1cncnc1N(C)Cc1ccco1
CCCOc1ccc(C(=O)CCNc2ccc(C)c(Cl)c2)cc1

activity, negative = inhibition, inactive:
CC(C)(CCc1nc2ccccc2[nH]1)C(=O)O -1.31% [at 11.4 µM]
COc1cccc([C@@H]2Oc3ccc(OC)cc3/C(=N/OC[C@@H](O)COCc3ccco3)[C@@H]2O)c1 5.07% [at 11.4 µM]
O=[N+]([O-])c1nccn1C[C@H](O)CN1CCCCC1 9.02% [at 11.4 µM]
CC1(C)OC(=O)NC1=O -0.739% [at 25.6 µM]
OCCCNc1ncnc2[nH]ncc12 15.1% [at 11.4 µM]
Oc1c(Cl)cc(C(c2cc(Cl)c(O)c(Cl)c2)C(c2cc(Cl)c(O)c(Cl)c2)c2cc(Cl)c(O)c(Cl)c2)cc1Cl -3.64% [at 11.4 µM]

From PubChem BioAssay AID1851 (National Center for Advancing Translational Sciences (NCATS), 2009)
